PLC-gamma1 inh = PLC-gamma1 (human) inhibition, primary screen | purified PLC-gamma1, fluorogenic substrate, fluorescence | inhibition, % at 12.2 µM | 370,000 tested, 0.84% active | P19174
Target sequence (P19174 whole entry, looked up): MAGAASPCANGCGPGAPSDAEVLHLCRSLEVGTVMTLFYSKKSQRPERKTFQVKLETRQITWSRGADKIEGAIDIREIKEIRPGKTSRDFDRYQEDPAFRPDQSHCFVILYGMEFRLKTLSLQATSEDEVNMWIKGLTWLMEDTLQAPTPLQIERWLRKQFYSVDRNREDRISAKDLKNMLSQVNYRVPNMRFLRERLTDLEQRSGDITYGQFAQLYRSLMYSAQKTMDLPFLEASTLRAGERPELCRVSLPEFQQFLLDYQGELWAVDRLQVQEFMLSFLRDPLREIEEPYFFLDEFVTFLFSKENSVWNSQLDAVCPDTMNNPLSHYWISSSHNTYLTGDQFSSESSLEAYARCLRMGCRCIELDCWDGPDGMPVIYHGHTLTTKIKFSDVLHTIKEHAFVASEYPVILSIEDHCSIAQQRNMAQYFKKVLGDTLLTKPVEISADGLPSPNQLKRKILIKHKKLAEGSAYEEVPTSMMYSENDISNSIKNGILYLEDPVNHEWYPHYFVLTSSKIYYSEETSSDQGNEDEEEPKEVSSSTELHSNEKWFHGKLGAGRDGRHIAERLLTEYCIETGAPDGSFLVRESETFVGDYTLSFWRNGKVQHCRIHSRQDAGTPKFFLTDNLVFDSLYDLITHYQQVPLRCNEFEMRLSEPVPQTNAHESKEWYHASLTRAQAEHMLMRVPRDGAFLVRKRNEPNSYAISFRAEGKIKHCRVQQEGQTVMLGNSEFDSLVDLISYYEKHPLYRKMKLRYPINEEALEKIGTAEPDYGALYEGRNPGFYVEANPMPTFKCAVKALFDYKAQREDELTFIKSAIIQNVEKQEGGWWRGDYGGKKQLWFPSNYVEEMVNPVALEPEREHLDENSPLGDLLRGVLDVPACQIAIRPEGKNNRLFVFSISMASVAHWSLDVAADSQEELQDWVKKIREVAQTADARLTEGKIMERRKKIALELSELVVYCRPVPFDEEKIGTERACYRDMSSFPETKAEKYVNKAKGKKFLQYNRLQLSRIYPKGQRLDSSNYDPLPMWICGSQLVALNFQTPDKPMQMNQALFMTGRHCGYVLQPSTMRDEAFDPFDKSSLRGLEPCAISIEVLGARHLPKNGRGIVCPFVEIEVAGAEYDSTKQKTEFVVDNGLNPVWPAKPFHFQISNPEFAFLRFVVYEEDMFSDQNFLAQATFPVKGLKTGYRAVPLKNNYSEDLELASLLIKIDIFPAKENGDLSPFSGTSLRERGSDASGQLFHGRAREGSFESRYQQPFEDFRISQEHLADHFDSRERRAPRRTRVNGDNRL
PLCb3 inh = blocks human PLC-beta3 enzyme activity; Q01970; Purified PLC-beta3, fluorogenic substrate, fluorescence; inhibition, % at 12.2 µM; 370,000 tested, 0.18% active; AID 720704; in the data active = inhibition above about 11%;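 note: 0% = median of compound wells on plate and 100% = full blocker control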
ADAM10 inh = inhibits human ADAM10. recombinant ADAM10, EDANS/DABCYL FRET peptide cleavage, 3 h. 370,000 tested, 0.62% active. inhibition, % at 7 µM. O14672;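 active = inhibition above a per-campaign cutoff equal to the mean of compounds falling between control-based bounds plus 3 SD, cut at about 20% in these data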;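 note: 0% = DMSO wells while the 100% control is not disclosed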
ADAM17 inh = inhibitors of human ADAM17; inhibition, % at 6.95 µM; 370,000 tested, 0.83% active; P78536; recombinant ADAM17, EDANS/DABCYL FRET peptide cleavage;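 active = inhibition above the mean of compounds lying between control limits plus 3 SD, set per campaign, cut at about 8.5% in these data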;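 note: 0% = DMSO-only wells as the low control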
KLK7 zymogen act = activators of human kallikrein-7 zymogen; P49862; purified proKLK7, EDANS-DABCYL substrate fluorescence; 100% is mature enzyme control, 0% vehicle; activation, % at 7 µM; 370,000 tested, 0.9% active; AID 652039;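 active = activation above the mean of all tested compounds plus 3 SD, computed per campaign excluding outliers beyond control limits, cut at about 13% in these data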
ADAM10 confirm = confirmation of inhibitors of human ADAM10 | inhibition, % at 6.95 µM | ADAM10 QFRET peptide cleavage, EDANS fluorescence | shares compounds with ADAM10 inh | 2,100 tested, 1% active;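 active = inhibition above about 20% chosen separately for each screening run, limit read from the data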;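 note: 0% = DMSO wells and 100% = marimastat wells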
ADAM17 counter = inhibits human ADAM17 in ADAM10 exosite counter-screen; shares compounds with ADAM10 inh; ADAM17 QFRET peptide cleavage, EDANS fluorescence; inhibition, % at 6.95 µM; 2,100 tested, 0.5% active; AID 743214;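 active = mean triplicate inhibition above the solvent-only control wells' mean plus 3 SD, cut at about 12% in these data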;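 note: 0% = DMSO wells and 100% = marimastat wells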
ADAM10 counter = inhibits human ADAM10 in ADAM17 exosite counter-screen; shares compounds with ADAM17 inh; recombinant ADAM10, EDANS/DABCYL FRET peptide cleavage, 3 h; inhibition, % at 6.95 µM; 2,900 tested, 47% active; AID 743256;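 active = mean inhibition over the triplicate runs exceeds the activity threshold set in the earlier primary screen, cut at about 20% in these data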;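 note: 0% = DMSO wells and 100% = marimastat wells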
ADAM17 confirm = human ADAM17 inhibition, confirmation; shares compounds with ADAM17 inh; recombinant ADAM17, EDANS/DABCYL QFRET peptide cleavage; inhibition, % at 6.95 µM; 2,900 tested, 65% active;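 active = mean inhibition across replicates above the hit cutoff set in the primary screen, cut at about 8.5% in these data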;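 note: 0% = DMSO wells and 100% = marimastat wells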
PLCg1 ctr = inhibits human PLC-gamma1 in PLC-beta3 counter-screen | shares compounds with PLC-gamma1 inh | purified PLC-gamma1, fluorogenic substrate, fluorescence | inhibition, % at 12.3 µM | 3,300 tested, 3.1% active
PLCbeta3 conf = confirmation of human PLC-beta3 inhibitors | shares compounds with PLC-gamma1 inh | purified PLC-beta3, fluorogenic substrate fluorescence | inhibition, % at 12.3 µM | 3,300 tested, 1% active | AID 743261; in the data active = inhibition above about 11%
Starred values were filed as active, the others as inactive; x = not tested or not shown. Hits are enriched below; roughly 2.9% of the tested compounds scored in any of these assays. Cut-off read from the data, not from the text of the source, unless noted: active = inhibition above about 9.5%; inactive = the rest.

SMILES	PLC-gamma1 inh	PLCb3 inh	ADAM10 inh	ADAM17 inh	KLK7 zymogen act	ADAM10 confirm	ADAM17 counter	ADAM10 counter	ADAM17 confirm	PLCg1 ctr	PLCbeta3 conf
CC(=O)N1CCN(c2cc(C)nc3nc(C)nn23)CC1	-6	-4	1	-1	0	x	x	x	x	x	x
CCc1nc2c(OCCC3CCCCC3)cccn2c1N(C)C(=O)c1ccccc1F	-1	-8	-17	5	0	x	x	x	x	x	x
O=C(CCNc1cc(Cl)cc(Cl)c1)c1cccs1	13*	5	22*	7	0	6	2	x	x	11*	4
C[C@@H](OC(=O)c1[nH]cnc1C(=O)NCc1ccc(CNC(=O)OC(C)(C)C)cc1)c1ccccc1	5	8	40*	25*	0	1	1	22*	12*	x	x
Cc1occc1C(=O)N/N=C/c1ccc(OCc2ccccc2)cc1	15*	-1	21*	1	-1	0	0	x	x	-3	0
Cc1cccc(NS(=O)(=O)c2ccc(C3CCCCC3)cc2)c1	6	4	32*	16*	1	10	4	24*	15*	x	x
O=C(CSc1nnc(-c2ccc(Cl)cc2)n1Cc1ccco1)Nc1ccc(S(=O)(=O)Nc2nccs2)cc1	-1	-7	7	5	0	x	x	x	x	x	x
CC(C)(C)OC(=O)NCc1ccc(CNC(=O)c2[nH]cnc2C(=O)N[C@@H](Cc2ccccc2)C(=O)OC(C)(C)C)cc1	9.5*	8	42*	14*	0	12	3	56*	27*	-3	1
CC(=O)C1(O)CCC2C3CCC4CC(O)CCC4(C)C3C(=O)CC21C (stereo not drawn)	2	2	-3	-4	-1	x	x	x	x	x	x
COc1ccc(-n2c(COc3ccccc3)nnc2SCC(=O)Nc2ccc3c(c2)OCCO3)cc1	2	-1	16	8	0	x	x	x	x	x	x
CC(C)NC(=O)N(C)C[C@H]1Oc2ccc(NC(=O)Nc3ccccc3)cc2C(=O)N([C@H](C)CO)C[C@@H]1C	3	2	-6	0	1	x	x	x	x	x	x
Cc1ccc(-n2c(Cc3cccs3)nnc2SCC(=O)Nc2cccc3ccccc23)cc1	13*	8	26*	11*	1	8	2	16	8	2	2
CCC(C(=O)OCC(=O)Nc1cc(Cl)cc(Cl)c1)c1ccccc1 (stereo not drawn)	8	11*	42*	19*	0	10	4	23*	12*	0	1
COC(=O)[C@]12C[C@H](CC(=O)NCc3cccc4ccccc34)C(=O)N(Cc3ccco3)C1=C[C@H](C(C)(C)C)O[C@@H]2C	1	-2	24*	9.4*	0	8	3	32*	15*	x	x
O=C(N/C(=C/c1ccccc1)C(=O)N1CCCCC1)c1ccccc1	0	-7	-11	-1	0	x	x	x	x	x	x
CCNC(=S)NNC(=O)c1cc(-c2ccc(OC)cc2)nc2ccccc12	-386	-462	-176	-50	7	x	x	x	x	x	x
COc1ccc(S(=O)(=O)Nc2ccc3c(c2)CC(=O)N([C@@H](C)CO)C[C@H](C)[C@@H](CN(C)S(=O)(=O)c2ccc(F)cc2)O3)cc1	11*	6	14	10*	0	x	x	8	3	-2	-3
O=S(=O)(Nc1ccc(C(O)(C(F)(F)F)C(F)(F)F)cc1)c1cccc2cccnc12	10*	-2	27*	10*	0	-2	0	20*	14*	-2	-4
O=C(NCc1cccnc1)c1ccccc1-c1ccccc1	-4	-1	-11	-8	0	x	x	x	x	x	x
CC(C)C[C@H](NC(=O)c1[nH]cnc1C(=O)N[C@@H](C)C(=O)OC(C)(C)C)C(=O)OC(C)(C)C	8	11*	40*	25*	1	6	1	33*	19*	5	-6
COc1cccc(NC(=O)CN(C)CC(=O)Nc2ccc(C)c(S(=O)(=O)N3CCOCC3)c2)c1	2	0	-12	-1	1	x	x	x	x	x	x
COc1cc(/C=N/NS(=O)(=O)c2ccc(C)c([N+](=O)[O-])c2)cc([N+](=O)[O-])c1O	2	-9	1	-1	-1	x	x	x	x	x	x
O=C(NNS(=O)(=O)c1ccccc1[N+](=O)[O-])c1ccccc1Cl	-1	-4	1	-2	-1	x	x	x	x	x	x
CCc1nc2c(OCCC3CCCCC3)cccn2c1N(C)C(=O)c1ccc(C)cc1	10*	3	29*	15*	1	7	2	10	7	4	3
C#CCN(C[C@@H]1[C@@H](OC(=O)NCc2ccccc2)[C@@H](OC(=O)NCc2ccccc2)Cn2c(=O)n(CCCCCC)c(=O)n21)S(=O)(=O)c1ccc(C)cc1	-1	2	1	6	0	x	x	x	x	x	x
Cc1ccc(S(=O)(=O)Nc2ccc(N=Nc3ccc(O)cc3)cc2)cc1	7	1	22*	2	0	2	0	x	x	x	x
CC(C)(C)c1ccc(-c2cc(-c3ccccc3O)[nH]n2)cc1	4	-1	34*	17*	0	11	4	22*	11*	x	x
CC(OC(=O)CCCCCN=C1NS(=O)(=O)c2ccccc21)C(=O)Nc1cc(Cl)cc(Cl)c1 (stereo not drawn)	9.7*	6	29*	15*	1	4	1	17	15*	1	0
COc1ccccc1C(=O)Nc1ccc(C)cc1C(=O)c1ccccc1	9.7*	4	21*	7	0	1	1	x	x	0	-1
CC(C)C[C@H](NC(=O)c1nc[nH]c1C(=O)NCC(=O)OC(C)(C)C)C(=O)OCc1ccccc1	9.9*	-4	30*	14*	1	3	1	36*	19*	1	-5
